Mcl1-Noxa inh – Mcl-1/Noxa interaction inhibition. hit rate 1.5% among 220,000. inhibition, % at 21.7 µM. TR-FRET Mcl-1/Noxa peptide binding, 2 h;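 active means compounds that cut the protein-peptide binding signal by more than 50% relative to plate controls in a single-dose test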;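 further: His-tagged Mcl-1 with rhodamine Noxa BH3 peptide and terbium anti-His antibody; 0% = Mcl-1 plus Noxa peptide wells and 100% = peptide-only wells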
Target sequence (Q07820 whole entry, looked up): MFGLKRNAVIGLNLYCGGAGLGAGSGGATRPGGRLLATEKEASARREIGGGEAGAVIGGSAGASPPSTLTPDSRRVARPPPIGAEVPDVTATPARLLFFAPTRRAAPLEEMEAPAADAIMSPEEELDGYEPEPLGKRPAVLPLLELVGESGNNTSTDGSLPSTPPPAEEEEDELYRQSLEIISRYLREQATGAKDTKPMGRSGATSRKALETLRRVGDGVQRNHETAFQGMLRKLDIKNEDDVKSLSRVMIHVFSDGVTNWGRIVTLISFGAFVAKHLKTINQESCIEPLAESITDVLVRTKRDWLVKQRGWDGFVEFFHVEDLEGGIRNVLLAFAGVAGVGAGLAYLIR
Mcl1-Bid inh – Mcl-1/Bid interaction inhibition; Q07820; TR-FRET Mcl-1/Bid-Dy647 peptide binding, 1536-well; inhibition, % at 21.7 µM; hit rate 0.97% among 220,000; AID 1021;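 active means compounds that cut the binding signal by more than half at the single screening dose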;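 further: His-tagged Mcl-1 with europium anti-His antibody binding Bid BH3 peptide; 0% = Mcl-1 plus peptide wells and 100% = peptide-only wells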
Bim-Mcl-1 – inhibitors of Bim-Mcl-1 interaction, human | Q07820 | Bead-based flow cytometry, Bim peptide-Mcl-1 binding | inhibition, % at 10 µM | hit rate 0.1% among 190,000; in the data active means inhibition above about 40%;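 further: 0% = no compound tracer wells and 100% = peptide blocker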
14-3-3 Bad inh – disrupts binding of bovine 14-3-3 zeta to phospho-Bad peptide | AID 781 | TR-FRET 14-3-3zeta/Dy647-pBad peptide displacement, 1 h | hit rate 0.71% among 220,000 | inhibition, % at 21.7 µM;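 active means inhibition above about 70%, limit read from the data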;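 further: 0% = full 14-3-3 plus peptide FRET controls and 100% = background without 14-3-3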
Target sequence (P63103 whole entry, looked up): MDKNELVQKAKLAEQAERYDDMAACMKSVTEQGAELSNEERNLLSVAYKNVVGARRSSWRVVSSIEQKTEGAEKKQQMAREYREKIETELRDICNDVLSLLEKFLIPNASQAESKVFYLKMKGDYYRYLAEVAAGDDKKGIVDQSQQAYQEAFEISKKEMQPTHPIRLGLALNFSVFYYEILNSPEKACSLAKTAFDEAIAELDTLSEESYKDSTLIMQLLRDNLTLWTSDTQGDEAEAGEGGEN
NCF1 inh – inhibitors of human p47phox binding; P14598; p47phox/p22phox peptide binding, fluorescence polarization, 2 h; inhibition, % at 24.7 µM; hit rate 0.53% among 220,000;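 active means inhibition above about 30%, limit read from the data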;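 further: 0% = p47phox with labelled peptide and 100% = labelled peptide alone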
Calpain2 inh – blocks pig calpain II enzyme activity; purified calpain II, fluorogenic peptide substrate, 30 min; inhibition, % at 16 µM; hit rate 0.37% among 220,000; AID 1236;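 active means inhibition above about 50%, limit read from the data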
Active calls of the source: *; i = inactive; nt = no result shown; ! = a repeat was not active; [ ] = another dose, or the depositor's remark. A selection: hits, their analogues and other compounds. The true share with any hit is near 3.4%.

SMILES | Mcl1-Noxa inh | Mcl1-Bid inh | Bim-Mcl-1 | 14-3-3 Bad inh | NCF1 inh | Calpain2 inh
CC1CC1C(=O)OCC(=O)Nc1ccc2[nH]c(=O)[nH]c2c1 (stereo unspecified) | 76* | 3 | 0 | 15 | -11 | -33
O=C(CSc1cccc[n+]1[O-])Nc1cc2c(cc1Cl)C(=O)c1ccccc1C2=O | 85* | 81* | 0 | 99*[fluorescence artefact?] | 33* | 41
O=C(c1ccco1)N1CCN(Cc2ccc(Cl)cc2)CC1 | 18 | 31 | -1 | 78* | -4 | -13
CCOC(=O)CN1N=C(c2ccc(Cl)s2)CSC1=O | 6 | -16 | -2 | -10 | -6 | 1
CCn1c(-c2cc(Cl)ccc2OC)n[nH]c1=S | 59* | 42 | -4 | 3 | -2 | -22
c1ccc(Cc2nnc(-c3ccccc3)o2)cc1 | -18 | -23 | 0 | 3 | -1 | 24
COc1cc2c(cc1OC)C(c1ccccc1F)OC(=O)C2 (stereo unspecified) | 10 | -8 | 96* | -5 | -2 | 9
CCCCCc1nnc(NC(=O)Cc2ccc([N+](=O)[O-])cc2)s1 | 16 | -44 | 1 | -7 | 0 | -40
Cc1ccc(NC(=O)COC(=O)[C@H](C)NC(=O)c2ccccc2)cc1S(=O)(=O)N1CCOCC1 | 7 | -28 | nt | 3 | -3 | -10
Cc1nc(N2CCN(Cc3ccccc3)CC2)nc2c1C(=O)CC(C)C2 (stereo unspecified) | 29 | -16 | 0 | 21 | 6 | 68*
COc1ccc(O)c(C(=O)/C=C/c2cc3ccccc3o2)c1 | 14 | 67* | nt | 0 | -2 | 9
CN1/C(=C\C=N\O)C(C)(C)c2ccccc21 | 7 | -12 | 0 | -12 | -29 | -6
COc1ccc(NC(=O)c2ccccc2SC)cc1 | -10 | -18 | -1 | -2 | -3 | 90*
COc1ccc(N2Cc3cccc(C(=O)N4CCOCC4)c3C2=O)cc1 | 13 | -36 | -3 | 3 | -15 | -11
O=C(/C=C\c1ccco1)c1ccc(NC(=O)c2ccco2)cc1 | 76* | -86 | 0 | 12 | -20 | -158
CC(C)N1CCc2c(sc(NC(=O)c3ccc(S(=O)(=O)N4CCc5ccccc54)cc3)c2C(N)=O)C1 | 72* | 16 | -1 | 53 | 21 | 6
O=C(CSc1nc2nn(-c3ccccc3)c(=O)c-2c2n1CCCCC2)NCCc1ccccc1 | 55* | -12 | 0 | -7 | 2 | 14
C/C(N)=C(/C#N)C(=O)CSc1nnc(Nc2c(C)cccc2C)s1 | 72* | -14 | -2 | 4 | -2 | -19
Cc1cnc(C(=O)OCC(=O)Nc2oc(-c3ccccc3)c(-c3ccccc3)c2C#N)cn1 | 54* | 1 | 0 | 0 | -8 | -65
CC(C)Sc1nc(N)c2c3c(sc2n1)CN(C)CC3 | 58* | -14 | -2 | 8 | -10 | -83
Cc1nn(-c2ccccc2)c2sc(-c3n[nH]c(=S)o3)cc12 | 67* | -16 | 5 | 3 | -52 | i
COc1ccc(-n2cc(CNCCCn3ccnc3)c(-c3cccc(F)c3)n2)cc1 | 11 | -31 | 0 | -6 | -8 | -55
Cc1ccc(NC(=O)c2c3c(nc4ccccc24)CCC3)cc1S(=O)(=O)N(C)C | 47 | -25 | -5 | -15 | -8 | -142
COCc1cc(CN2CCCC(CNC(=O)c3ccc(F)cc3)C2)ccc1OC (stereo unspecified) | -3 | -29 | 40* | -7 | -9 | -2
CC(C)CCn1c(S(=O)(=O)O)nc2ccccc21 | 15 | 8 | 0 | 75* | -5 | -22
SMILES | Mcl1-Noxa inh | Mcl1-Bid inh | Bim-Mcl-1 | 14-3-3 Bad inh | NCF1 inh | Calpain2 inh
N#Cc1c(Cl)cccc1Oc1ccc(S(=O)(=O)Nc2ccccc2)cc1 | 12 | 16 | nt | 7 | 1 | 51*
CCOC(=O)C1CCCN(CC(=O)NC2=Nc3ccccc3N=C(C)C2c2ccccc2)C1 (stereo unspecified) | 13 | -10 | -1 | -3 | 0 | 24
O=C(Nc1cnn(Cc2ccc(F)cc2)c1)C(c1ccccc1)c1ccccc1 | 7 | 0 | -7 | 8 | 5 | 53*
Cc1ccc(C(=O)c2c[nH]c3c(F)cc(F)cc3c2=O)cc1 | 3 | -7 | 0 | 6 | -6 | 10
CC(=O)c1ccc(N2CCN(c3ccc(C(N)=O)cc3[N+](=O)[O-])CC2)cc1 | 14 | -21 | -1 | -1 | -12 | -19
Cc1cc(Cl)ccc1NC(=S)NCCN1CCOCC1 | -2 | -53 | -7 | -2 | 0 | 27
Cc1ccccc1NC(=O)c1ccc(N/N=C/c2ccccc2O)c([N+](=O)[O-])c1 | 9 | -10 | -1 | -1 | -53 | 55*
Cc1noc(NS(=O)(=O)c2ccc(N/C=C\C(=O)c3cccc4ccccc34)cc2)c1C | 26 | -29 | 2 | -6 | -31 | 29
C/C(CCc1ccc2c(c1)OCO2)=N\NC(=O)c1ccccc1 | 15 | -7 | -2 | 4 | -1 | 24
O=C(c1cccc([N+](=O)[O-])c1)N1CCN(Cc2ccc3c(c2)OCO3)CC1 | 12 | -27 | 1 | -8 | -8 | 18
O=C(O)c1ccc(N/N=C/c2ccc(-c3cccc(Cl)c3)o2)cc1 | 40 | -23 | nt | -7 | -31 | 16
COc1ccc(-n2c3nc4ccccc4nc3c3c(=N)oc(C)nc32)cc1 | 11 | -13 | 0 | -5 | -12 | -56
Cc1ccc(C(C)C)c(OCc2ccc(C(=O)N/N=C/c3ccc(O)cc3O)cc2)c1 | 86* | 52* | 2 | 12 | -17 | -12
NC(=O)CC(NC(=O)c1ccc(Br)cc1)c1ccc(NCCc2ccc(F)cc2)c([N+](=O)[O-])c1 (stereo unspecified) | 12 | 18 | nt | 13 | 13 | 13
Cc1cc(C(=O)CSc2nnc(-c3ccc(OC(F)F)cc3)o2)c(C)n1Cc1cccs1 | 11 | 32 | 3 | 28 | 4 | 14
CC(C)C[C@H](NC(=O)c1[nH]cnc1C(=O)N[C@@H](C)c1ccccc1)C(=O)OCc1ccccc1 | -101 | -41 | nt | -8 | -1 | 56*
NNc1ccc(Cl)nn1 | -12 | -56 | nt | -4 | 0 | -4
COCCCN=Cc1c(-c2ccccc2)[nH]n(-c2nc3ccccc3s2)c1=O | 14 | 8 | nt | -1 | -86 | 21
NC(=O)c1cnn2c(-c3cccc(C(F)(F)F)c3)ccnc12 | 3 | 98* | nt | -2 | -7 | -125
CC(C)Oc1ccc(Br)cc1/C=N\NC(N)=S | 10 | -29 | -6 | -28 | -13 | 8
COc1ccc2c(c1OC)C(=O)N1N=C(c3ccc(Cl)cc3)CC21 (stereo unspecified) | 18 | -4 | -24 | 2 | 0 | -11
O=C1NC(=Nc2ccc(O)cc2)S/C1=C\C=C\c1ccco1 | 60* | -20 | nt | 7 | -14 | -15
Cc1cc(C)c(-n2nnnc2SCC(=O)c2cc3ccccc3o2)c(C)c1 | -13 | -55 | nt | -2 | -13 | -32
